Test results published in PubChem BioAssay AID540300 (National Center for Advancing Translational Sciences (NCATS), 2011).
The other results are listed elsewhere or left out. Activity calls are given as the source filed them. Calls come from the whole dose curve; as a rule, active = well fitted curve in the direction sought with a large enough effect; inconclusive = small, poorly fitted or top-dose-only effect, or another doubt; inactive = no such curve, though single readings can be large or run the other way.

Experiment: Inhibitors of DNA Polymerase Beta: Hit Validation in Klenow Fragment Assay
Settings: Klenow exo- polymerase counter-screen, fluorescent DNA substrate; series mostly up to 57.1 µM
Text: The base excision repair system in human cells is a target for therapeutic modulation of the response to irradiation treatment and DNA-damaging drugs. A key enzyme in this system is the bi-functional DNA polymerase known as DNA polymerase beta (pol b). […] Using an integrated approach involving discovery of small molecule probes for pol b via qHTS and validation by crystallography and kinetics along with cell-based validation experiments, we will test the hypothesis that base excision repair can be strategically modulated in human cells by targeting pol b. Thus, we anticipate the pol b-specific probes emerging from this research will serve as starting points in the development of clinical agents for use in down regulation of DNA base excision repair during therapeutic interventions against cancer. After the completion of the qHTS against the Molecular Libraries Small Molecular Repository (MLSMR), cherry picked compounds were re-affirmed in the primary qHTS pol beta assay and further characterized in several follow-up assays. An E. coli Klenow exo- fragment assay was used as a counter screen assay. The Klenow exo- fragment is a large protein fragment of DNA polymerase which lack exonuclease activity. Measuring compounds activity against the Klenow exo- fragment helps identifying promiscuous compounds. […] NIH Chemical Genomics Center [NCGC] NIH Molecular Libraries Probe Centers Network [MLPCN] MLPCN Grant: MH090863-01 Assay Submitter (PI): Samuel Wilson, National Institute of Environmental Health Sciences (NIEHS), NIH Assay Submitter (PI): Samuel Wilson, National Institute of Environmental Health Sciences (NIEHS), NIH
A stepwise description of the 1536-well assay is shown as described in primary assay. Three microliters of reagents (buffer in column 3 and 4 as negative control and 5nM Klenow enzyme in columns 1, 2, and 5-48) will be dispensed into 1,536-well black solid-bottomed plate. Compounds (23nl) will be transferred via Kalypsys pin tool equipped with 1536-pin array (10nl slotted pins, V&P Scientific, San Diego, CA). The plates will then be incubated for 15 min at room temperature, and 1 µl substrate of tripartate ds DNA (50nM final concentration) will be added to start the reaction and kinetically read twice at 0 min and 10 min on ViewLux reader.

Row | SMILES | outcome
1 | Cc1ccc(C(=O)Oc2coc(CSc3nnc(NC(=O)c4cccs4)s3)cc2=O)cc1C | inactive
2 | O=C(c1cc2c(s1)CCC2)N1CCN(c2ccccc2)CC1 | inactive
3 | COc1cc([C@H](Cc2ccccc2)NC(C)=O)oc(=O)c1 | inactive
4 | Cc1c(CCC(=O)O)c(=O)oc2c(C)c(OCc3ccccc3Cl)ccc12 | inactive
5 | CCOc1ccccc1/C=c1\sc2nc(-c3ccco3)nn2c1=O | inactive
6 | O=C(CN1CCN(S(=O)(=O)c2cc(Cl)ccc2Cl)CC1)c1ccc(O)c(O)c1 | inactive
7 | COc1ccc(Cc2nnc(NC(=O)Cc3cccs3)s2)cc1 | inactive
8 | O=C(Nc1ccc(S(=O)(=O)Nc2nccs2)cc1)c1cc(-c2ccncc2)nc2ccccc12 | inactive
9 | Cc1ccc2nc(-c3ccncc3)cc(C(=O)Nc3ccc(OC(F)F)cc3)c2c1 | inactive
10 | Cc1c(CC(=O)N2CCN(C(=O)C3COc4ccccc4O3)CC2)c(=O)oc2c(O)c(O)ccc12 (stereo not given) | inactive
